The whole screen tested about 52,000 compounds, of which about 1,700 (3.3%) were called active. This excerpt belongs to a sample that is enriched for actives. Unmarked numbers belong to inactive results. Cut-off read from the data, not from the text of the source: active = survival mostly below about 52% (no sharp cut-off); inactive = mostly above about 56%.

The subject of the assay is Wild type. As to the kind of experiment: S. aureus survival, RN4220 and DeltatarO strains – OD600, teichoic acid synthesis inhibitors, primary screen (AID 463173). Conditions: S. aureus RN4220 wild type/DeltatarO growth, OD600, 18 h, active compounds read low, screened at 18.75 µg/mL (by protocol).
Take `Cc1ccc(OC(C)C(=O)Nc2nonc2-c2ccc(Br)cc2)cc1C` (configuration not stated): the survival was 72%.
On to `O=C(CSCc1cccc(F)c1)NCc1ccccc1`, for which the survival is 85%.
The value for `COc1ccc(NCc2nc3ccccc3n2CCOc2ccc(C)cc2)cc1` was -18% (active).
Turning to `CCc1ccccc1NC(=O)CN1C(=O)COc2ccc(S(=O)(=O)Nc3ccccc3)cc21`, the survival was 64%.
For the compound `COc1ccc(C(=O)CC2(O)C(=O)N(CCc3ccccc3)c3ccc(Br)cc32)cc1OC` (configuration not stated), the survival was 65%.
For `COc1ccc(-c2cc3ccc(O)c(CN4CCCC4)c3oc2=O)cc1`, the survival is 124%.
With `CCOc1ccccc1NC(=O)c1c(NC(=O)COc2ccc(Cl)cc2)sc2c1CCCCC2`, the survival is 75%.
In the case of `CN=C1SC(CC(=O)NC(N)=O)C(=O)N1C` (configuration not stated), the survival was 92%.
`N#Cc1ccc2ccn(CC(N)=O)c2c1`: the survival was 95%.
With `CC(=O)c1ccc(C(=O)N(Cc2cccnc2)c2nc3c(Cl)cccc3s2)cc1`, the survival is 119%.
`CNC(=S)N(Cc1cccnc1)Cc1cc2cc(OC)ccc2[nH]c1=O`: the survival was 112%.
`CCOc1ccc(NC(=O)C(=O)NCCc2csc3nc(-c4ccccc4F)nn23)cc1`: the survival was -3% (active).
As for `Cc1ccccc1CNS(=O)(=O)c1csc(C(N)=O)c1`, the survival is 128%.
As for `COc1ccc(-c2nc(CSCC(=O)N3CCN(c4cccc(C)c4C)CC3)c(C)o2)cc1OC`, the figure is 22%.
Turning to `CCCCCCc1cc2cc(-c3nnc(-c4cccc(Cl)c4)o3)c(=O)oc2cc1O`, the survival is 72%.
As to `COc1ccc(-c2noc(CC(=O)N(C)c3cccc(C)c3)n2)cc1`, the survival is 83%.
On to `Cc1cn2c(=O)cc(COC(=O)COc3ccc(C)c(C)c3)nc2s1`, for which the survival was 63%.
Turning to `Cc1cc(Br)ccc1NC(=O)CSc1c2c(nc3ccccc13)CCC2`, the survival was 75%.
For the compound `O=C(CSc1nc(=O)n(Cc2ccco2)c2c1CCC2)NCc1ccccc1`, the survival was 72%.
With `Cc1cccc(NC(=O)COC(=O)CCCC2=NS(=O)(=O)c3ccccc3N2)c1`, the survival is -4% (active).
As for `Cc1ccccc1Nc1sc(C(=O)c2ccccc2)c(N)c1C(=O)NCc1ccc(Cl)cc1`, the figure is 73%.
The value for `CCOC(=O)C1CCN(c2cc(C)nc3c(-c4ccccc4OC)c(C)nn23)CC1` was 82%.
Turning to `COc1ccccc1CNC(=O)CCC(=O)N1CC2CCCN2c2ccccc21` (configuration not stated), the survival is 80%.
On to `CCC(=O)N1CCN(c2ccc(NC(=O)c3ccccc3)cc2)CC1`, for which the survival was 99%.
With `CN(C)c1ccc(C2CC(c3c(O)n(C4CCCCC4)c(=O)[nH]c3=O)=Nc3ccccc3S2)cc1` (configuration not stated), the survival was 85%.
The value for `CC(=O)c1cccc(NC(=O)c2sc(-n3nc(C)c(Cc4ccc5c(c4)OCO5)c3C)nc2C)c1` was 94%.
Regarding `COc1ccc(CN2C(=O)N(c3cccc(C)c3)C(=O)C2CC(=O)Nc2ccc(F)cc2)cc1OC` (configuration not stated), the survival is 73%.
As for `Cc1cc(C(=O)Nc2cccc(C)c2C)c2c(C)nn(-c3cccc(F)c3)c2n1`, the figure is 73%; as for `O=C(CS(=O)(=O)c1cccc2nsnc12)N1CCN(c2ccc(F)cc2)CC1`, 97%; as for `COc1ccc(-c2cc(C(=O)Oc3ccc(C)cc3)c3ccccc3n2)cc1`, 4% (active).
Take `Cc1ccc(CCNC(=O)c2ccc(CSCc3ccc(C)cc3)o2)cc1`: the survival was 65%.
Regarding `CCOc1ccc(-c2nnc(SCC(=O)NCc3ccccc3Cl)o2)cc1`, the survival was 85%.
For `Cc1ccc(C)c(NC(=O)Cn2c(=O)n(CCCS(=O)(=O)C3CCCCC3)c(=O)c3ccccc32)c1`, the survival is 119%.
On to `CC(C)Cn1c(-c2cccc(Br)c2)nc2ccccc21`, for which the survival was 27% (active).
In the case of `O=C1c2[nH]nc(-c3ccc(F)cc3)c2C(c2ccccc2F)N1c1ccccc1` (configuration not stated), the survival was 4% (active).
Turning to `CCCn1cnc2cc(NC(=O)c3cc(OC)c(OC)c(OC)c3)ccc21`, the survival was 76%.
On to `O=C(Cn1c(-c2cccs2)cc2ccccc21)NCc1ccccc1Br`, for which the survival was 120%.
As for `O=C(NC1CCCC1)c1ccc(CSc2nc3cccnc3n2Cc2ccc(F)cc2)cc1`, the survival is 45%.
The value for `O=C(NCCc1ccccc1)c1cc(-c2ccc(Cl)cc2)on1` was 101%; that for `CCOC(=O)c1cc(C(C)(C)C)oc1CN` was 95%.
For the compound `CCOc1ccc(C(=O)c2cn(CC(=O)Nc3cc(OC)ccc3OC)c3cc(OC)c(OC)cc3c2=O)cc1`, the survival was 68%.
Take `CCOC(=O)CSc1nc2cc3c(cc2c(=O)n1CCCCCC(=O)NCc1ccc2c(c1)OCO2)OCO3`: the survival is 81%.
As for `CSc1nc(Nc2ccc(F)cc2)cc(-c2ccccc2)n1`, the figure is -2% (active).
`COC(=O)c1cc2oc3ccccc3c2n1Cc1cccc(C)c1`: the survival was 3% (active).
Regarding `COC(=O)c1c(NC(=O)COc2cc(C)ccc2C(C)C)sc2c1CCC(C)C2` (configuration not stated), the survival is 66%.
On to `COc1ccc(Cl)cc1NC(=O)Cn1nnc(C(=O)NCc2ccc3c(c2)OCO3)c1N`, for which the survival was 81%.
As for `CCn1c(CC(=O)Nc2ccccc2)n[nH]c1=S`, the survival is 107%.
Turning to `O=C1NC(=O)C(Nc2cccc3ccccc23)S1` (configuration not stated), the survival is 104%.
For the compound `Cc1ccc2sc(N3CCN(C(=O)C4COc5ccccc5O4)CC3)nc2c1C` (configuration not stated), the survival is 148%.
Turning to `CCc1c(C)nc2nc(-c3ccccc3)nn2c1NCc1ccc(C)cc1`, the survival was -1% (active).
As to `Cc1cc([N+](=O)[O-])ccc1NC(c1nnc(-c2ccccc2)o1)c1ccccc1F` (configuration not stated), the survival is 99%.
As for `Clc1cccc(CSc2nc(NCCc3ccccc3)c3ccccc3n2)c1`, the survival was 66%.
On to `Oc1ccc(Br)cc1C=Nc1cccc(-c2nc3ccccc3o2)c1`, for which the survival is 111%.
`CCOC(=O)c1cnc2c(Cl)cc(Cl)cc2c1Nc1ccccc1OC`: the survival is 65%.
For the compound `COC(=O)C1CCN(C(c2ccccc2Cl)c2sc3nc(-c4ccco4)nn3c2O)CC1` (configuration not stated), the survival was 80%.
As to `O=c1c2cc3c(nc2ncn1Cc1ccc(Cl)cc1)CCCC3`, the survival is 76%.
As for `Cc1ccc(NC(=O)c2ccc(Cl)cc2Cl)c(C(=O)c2ccccc2)c1`, the survival is 1% (active).
Regarding `Cc1cc2c(cc1NS(=O)(=O)c1ccc(Br)cc1)n(C)c(=O)c(=O)n2C`, the survival is 129%.
`Cc1cccc(C)c1Nc1c(-c2ccccn2)nc2c(C)cccn12`: the survival is 77%.
The value for `CCOC(=O)c1cnc2c(ccc3ccccc32)c1Nc1cccc(C(F)(F)F)c1` was 37%; that for `Cc1ccc2c(c1)sc1nc(-c3cc4ccccc4oc3=O)cn12` was 76%.
On to `CCOc1ccc(-c2c(C)nn3c(C)c(C(=O)NCc4ccc(Cl)cc4)cnc23)cc1OCC`, for which the survival was 123%.
As for `COc1cc(NC(=O)CSc2ncc3c(n2)-c2ccc(Cl)cc2N(Cc2ccccc2)S3(=O)=O)cc(OC)c1`, the figure is 65%.
As to `Cc1ccc(-n2ncc(C(=O)N3CCN(c4ncccn4)CC3)c2C2CCN(C(=O)OC(C)(C)C)CC2)cc1`, the survival is 71%.
For the compound `COc1ccc2c(C)cc(SCC(=O)Nc3nsc(-c4ccccc4C)n3)nc2c1`, the survival was 1% (active).
As to `CC(=O)Nc1cc(C(=O)NCc2ccc(C)cc2)ccc1S(=O)(=O)c1ccc(Cl)cc1`, the survival is 85%.
Consider `CC1CCN(CC(=O)N2CCN(c3ccccc3)CC2)CC1`, for which the survival is 106%.
`CCc1nnc(SCc2ccc(F)cc2Cl)c2cc3sc(C)cc3n12`: the survival is 96%.
Take `O=C(NCCc1ccccc1)c1ccc2c(c1)CCN2S(=O)(=O)c1ccc(Cl)cc1`: the survival was 114%.
`CCCCCOc1ccc(/C=C/C(=O)Nc2sc(C(C)=O)c(C)c2C(=O)OCC)cc1OC`: the survival is 76%.
For `COc1ccc(OC)c2sc(N3CCN(C(=O)c4ccco4)CC3)nc12`, the survival is 76%.
In the case of `Cc1ccc(C(=O)NC2CC3CCCC(C2)N3C(=O)NC2CCCCC2)cc1` (configuration not stated), the survival is 101%.
Turning to `CC(C)(C)c1ccc(OCc2nc3ccccc3n2CCOc2ccccc2)cc1`, the survival is 7% (active).
Regarding `Cc1cccc(NC(=O)c2c(NC(=O)c3cccs3)sc3c2CCC(C)C3)c1` (configuration not stated), the survival was 75%.
`COc1ccc(-n2ccnc(NCCc3ccc(Cl)cc3)c2=O)cc1OC`: the survival was 47%.
The value for `CCc1ccccc1N1CC(c2nc3ccccc3n2Cc2cccc(C)c2)CC1=O` (configuration not stated) was 66%; that for `CCOC(=O)c1cnc2cc(C(F)(F)F)ccc2c1N1CCN(c2cccc(Cl)c2)CC1` was 55%; that for `O=C(NCCNCc1ccccc1)c1ccco1` was 115%.
In the case of `Cc1ccc2nc(COc3ccccc3NC(=O)C(C)(C)C)cc(=O)n2c1`, the survival is 66%.
As for `O=C(NCc1ccccc1)C(=O)NCC(c1ccco1)S(=O)(=O)c1ccccc1` (configuration not stated), the survival is 67%.
For `COc1ccccc1OCC(=O)N1CCC(c2nc3ccccc3o2)CC1`, the survival is -12% (active).
In the case of `CCCCCOc1ccc(/C=C/C(=O)Nc2sc(C)c(C)c2C(=O)OCC)cc1OC`, the survival was 132%.
For `CCC(C)NC(=O)c1ccc2c(c1)N(Cc1ccccc1)C(=O)c1ccccc1S2(=O)=O` (configuration not stated), the survival is 85%.
As for `COc1cc(NC(=O)CSc2nc3ccccc3nc2Cc2ccccc2OC)cc(OC)c1`, the survival is 66%.
As for `CCCS(=O)(=O)c1ncc(Cl)c(C(=O)Nc2scc(-c3ccccc3)c2C(=O)OCC)n1`, the survival is 4% (active).
In the case of `O=C(CSc1nc2c([nH]c3ccccc32)c(=O)n1-c1ccc(F)cc1)NCc1ccco1`, the survival was 88%.
As for `CCCN1CCN(CCCNC(=O)c2ccc3c(c2)sc2nc(-c4ccc(OCC)cc4)cn23)CC1`, the figure is 36%; as for `COC(=O)c1ccccc1NC(=O)c1c(C)oc2ncn(C)c(=O)c12`, 95%.
Consider `CCCNC(=O)CSc1c2c(nc3ccc(Cl)cc13)CCCC2`, for which the survival was 72%.
The value for `Cc1ccc(NC(=O)C2CC(=O)n3cnnc3N2)cc1Cl` (configuration not stated) was 105%; that for `CCc1ccc(NCc2cccn2-c2nnc(N3CCCCCC3)s2)cc1` was -1% (active); that for `Cc1ccc(Cn2cnc3nc4c(cc3c2=O)CC(C)CC4)cc1` (configuration not stated) was -3% (active).

(Values after PubChem BioAssay AID463173 (ICCB-Longwood Screening Facility, Harvard Medical School, 2010).)
